Source: PubChem
HDAC3 inh = inhibitors of human histone deacetylase 3; O15379; recombinant HDAC3, fluorogenic peptide/trypsin coupled, fluorescence; inhibition, % at 8.3 µM; 320,000 tested, 0.15% active; in the data active = inhibition above about 26%, passing the limit was not always enough
CHT PAM = human CHT allosteric activation | CHT-expressing cells, membrane potential dye, choline EC20; hits give high values; LV-AA mutant CHT in HEK293 cells | AID 488977 | 310,000 tested, 0.49% active | B-score at 10 µM | Q9GZV3;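 active = initial fluorescence not abnormally high and integrated response B-score, plate-corrected, over 3 SD above library mean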
CHT inh = inhibitors of human choline transporter CHT; CHT-expressing cells, membrane potential dye, choline response; hits give low values; 310,000 tested, 0.86% active; B-score at 10 µM; AID 488975;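 active = B-score over 3 SD under the library average, and starting fluorescence ratio not unusually high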;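 note: choline stimulus applied at its EC90 after an EC20 pre-addition; B-score computed on integrated fluorescence ratio after choline addition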
ANO1 block = inhibitors of mouse TMEM16A calcium-activated chloride channel. normalized B-score (activity score, 25-100; higher = stronger inhibition) at 10 µM. AID 588511. 310,000 tested, 1.2% active. HEK293 TMEM16A/YFP iodide influx fluorescence, ionomycin;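 active = ratio plate-corrected score three or more library SD toward inhibition, starting fluorescence score within five deviations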;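 note: score derived from kinetic fluorescence span divided by baseline fluorescence per well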
PHOSPHO1 block = blocks human PHOSPHO1 phosphatase activity; 290,000 tested, 1.1% active; inhibition, % at 13.3 µM; recombinant PHOSPHO1, absorbance phosphatase assay; Q8TCT1; in the data active = inhibition above about 60%
Target sequence (Q8TCT1 whole entry, looked up): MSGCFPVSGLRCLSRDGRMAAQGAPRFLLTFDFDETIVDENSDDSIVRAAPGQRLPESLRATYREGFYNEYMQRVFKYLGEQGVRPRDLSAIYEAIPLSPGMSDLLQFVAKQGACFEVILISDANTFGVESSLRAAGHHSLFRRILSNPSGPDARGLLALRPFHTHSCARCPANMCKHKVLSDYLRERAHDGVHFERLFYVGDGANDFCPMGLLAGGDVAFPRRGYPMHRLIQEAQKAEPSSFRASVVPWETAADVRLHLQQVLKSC
TMEM16A act = mouse TMEM16A channel activation, primary screen; Q8BHY3; HEK293 TMEM16A/YFP-H148Q/I152L, iodide quench fluorescence; hits give low values; B-score at 10 µM; 340,000 tested, 0.3% active; AID 623877;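 active = fluorescence-ratio B-score plate-corrected deviation score at least 3 library SD below zero, with starting fluorescence score within 5 deviations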;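 note: channel opened by trigger with iodide after compound preincubation; score built on the fluorescence ratio of max minus min over baseline; more negative score means more quench and so TMEM16A activation or potentiation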
CHT inh conf = confirmation of human choline transporter CHT inhibitors | shares compounds with CHT inh | CHT-expressing cells, choline membrane potential dye; LV-to-AA substituted CHT, HEK293 cells | CHT activity remaining % of control (hits give low values), % at 10 µM | 2,400 tested, 70% active;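 active = choline transporter activity left, mean of duplicates at 10 µM, below buffer-only control mean minus 3 SD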;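 note: depolarization triggered by choline at its EC90 following an EC20 pre-addition; 0% = hemicholinium-3 full block and 100% = buffer-only control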
HEK293 MPD ctr = activity in parental HEK293 cells lacking CHT; shares compounds with CHT inh; membrane potential dye, choline response; active = decrease or increase beyond buffer ±3SD; membrane potential ratio readout (active if shifted either direction beyond buffer ±3SD; no single direction) at 10 µM; 2,400 tested, 4% active; AID 493222;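 note: parental cells lack the transporter so any hit is non-specific; ratio is peak minus trough fluorescence over baseline after EC90 choline challenge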
Starred values were filed as active, the others as inactive. Only some compounds are listed: those with a hit (about 3.2% of all), similar ones and a draw of the others.

What do the screens show for `CCCN(CCC)Cc1c(C(=O)N/N=C/C(C)=C\c2ccco2)nnn1-c1nonc1N`?
HDAC3 inh: -4; CHT PAM: inactive; CHT inh: -5.3*; ANO1 block: inactive; PHOSPHO1 block: 4; TMEM16A act: inactive; CHT inh conf: 60%*; HEK293 MPD ctr: inactive

What do the screens show for `CCC(=O)NCC(c1ccco1)N1CCN(c2ccc(OC)cc2)CC1` (centres undefined)?
HDAC3 inh: 1; CHT PAM: inactive; CHT inh: inactive; ANO1 block: inactive; PHOSPHO1 block: 23; TMEM16A act: inactive

What do the screens show for `CCNC(=O)[C@H]1O[C@@H](n2cnc3c(N)nc(NCCc4ccc(CCC(=O)O)cc4)nc32)[C@H](O)[C@@H]1O`?
HDAC3 inh: 6; CHT PAM: inactive; CHT inh: -5.3*; ANO1 block: inactive; PHOSPHO1 block: 8; TMEM16A act: inactive; CHT inh conf: 46%*; HEK293 MPD ctr: inactive

What do the screens show for `O=C(N/N=C/c1cccc(Oc2ccccc2)c1)c1cccc(O)c1`?
HDAC3 inh: 5; CHT PAM: inactive; CHT inh: -5.3*; ANO1 block: inactive; PHOSPHO1 block: 31; TMEM16A act: inactive; CHT inh conf: 67%*; HEK293 MPD ctr: inactive

Results for O=C(N/N=C/c1cccc(Oc2ccccc2)c1)c1cccc(Br)c1 ?
HDAC3 inh: -2; CHT PAM: inactive; CHT inh: inactive; ANO1 block: inactive; PHOSPHO1 block: 46; TMEM16A act: inactive

How did N=c1n(Cc2ccccc2)c2ccccc2n1CC(O)COc1ccccc1 (centres undefined) do in these assays?
HDAC3 inh: 1; CHT PAM: inactive; CHT inh: -9.8*; ANO1 block: inactive; PHOSPHO1 block: 8; TMEM16A act: inactive; CHT inh conf: 38%*; HEK293 MPD ctr: inactive

What do the screens show for `Cc1ccccc1Nc1nc(N)nc(COC(=O)[C@@H](NC(=O)c2c(F)cccc2F)C(C)C)n1`?
HDAC3 inh: 0; CHT PAM: inactive; CHT inh: inactive; ANO1 block: inactive; TMEM16A act: inactive

How did COc1ccc(CN(C)C(=O)c2ccc(NS(=O)(=O)c3ccccc3)cc2)c(OC)c1 do in these assays?
CHT PAM: inactive; CHT inh: inactive; ANO1 block: inactive; TMEM16A act: inactive

Results for CCOC(=O)c1c(N)sc(N)c1C(=O)OCC ?
HDAC3 inh: 8; CHT PAM: inactive; CHT inh: inactive; ANO1 block: inactive; PHOSPHO1 block: -3; TMEM16A act: inactive

How did CN(Cc1ccccc1)c1nc(N)nc(Cl)c1C=O do in these assays?
HDAC3 inh: 6; CHT PAM: inactive; CHT inh: -5.5*; ANO1 block: inactive; PHOSPHO1 block: 12; TMEM16A act: inactive; CHT inh conf: 33%*; HEK293 MPD ctr: inactive

How did O=C(Nc1ccc(S(=O)(=O)NCC2CCCO2)cc1)c1ccc(Cl)cc1[N+](=O)[O-] (centres undefined) do in these assays?
HDAC3 inh: 2; CHT PAM: inactive; CHT inh: -16*; ANO1 block: inactive; PHOSPHO1 block: 38; TMEM16A act: inactive; CHT inh conf: 0.4%*; HEK293 MPD ctr: inactive

How did CCn1c(=N)n(CC(O)COc2cccc(C)c2)c2ccccc21 (centres undefined) do in these assays?
HDAC3 inh: 5; CHT PAM: inactive; CHT inh: inactive; ANO1 block: inactive; PHOSPHO1 block: -3; TMEM16A act: inactive

How did O=C(CNC(=O)c1ccc(Cl)cc1Cl)OCC(=O)c1ccc2c(c1)OCCO2 do in these assays?
HDAC3 inh: 8; CHT PAM: inactive; CHT inh: -6.7*; ANO1 block: inactive; PHOSPHO1 block: 14; TMEM16A act: inactive; CHT inh conf: 66%*; HEK293 MPD ctr: inactive

What do the screens show for `CCc1nnc(NS(=O)(=O)c2ccc(NC(=O)c3cccc(Br)c3)cc2)s1`?
HDAC3 inh: 3; CHT PAM: inactive; CHT inh: -7*; ANO1 block: inactive; PHOSPHO1 block: 30; TMEM16A act: inactive; CHT inh conf: 48%*; HEK293 MPD ctr: inactive

Results for N#C/C(C(N)=O)=c1/ccc2c(c1)N1C3=C(CCCC3)CC3CCCCC31N=2 (centres undefined) ?
HDAC3 inh: 5; CHT PAM: inactive; CHT inh: -15*; ANO1 block: inactive; PHOSPHO1 block: 6; CHT inh conf: 23%*; HEK293 MPD ctr: inactive

Results for CCOc1ccc(NC(=O)N2CCCC2C(=O)NCC2CCCO2)cc1 (centres undefined) ?
HDAC3 inh: -5; CHT PAM: inactive; CHT inh: inactive; ANO1 block: inactive; PHOSPHO1 block: 37; TMEM16A act: inactive

What do the screens show for `COC(=O)c1ccccc1NC(=O)NCc1cccnc1`?
HDAC3 inh: -5; CHT PAM: inactive; CHT inh: inactive; ANO1 block: inactive; PHOSPHO1 block: 10; TMEM16A act: inactive

Results for C[C@H](CO)N1C[C@H](C)[C@@H](CN(C)S(=O)(=O)c2ccc(F)cc2)Oc2ccc(NS(=O)(=O)c3ccccc3)cc2C1=O ?
HDAC3 inh: 7; TMEM16A act: inactive

How did O=C1OCCC1Sc1nnc(-c2ccccc2Cl)n1Cc1ccccc1 (centres undefined) do in these assays?
HDAC3 inh: 7; CHT PAM: inactive; CHT inh: -6.9*; ANO1 block: inactive; PHOSPHO1 block: -2; TMEM16A act: inactive; CHT inh conf: inactive; HEK293 MPD ctr: inactive

What do the screens show for `Fc1ccccc1CNC(=S)NCc1ccc(Cl)cc1`?
HDAC3 inh: 5; CHT PAM: inactive; CHT inh: inactive; ANO1 block: inactive; PHOSPHO1 block: 21; TMEM16A act: inactive

What do the screens show for `C#CC[N+]1(CC#Cc2ccccc2)CCCCC1`?
HDAC3 inh: -4; CHT PAM: inactive; CHT inh: -9.6*; ANO1 block: inactive; PHOSPHO1 block: -8; TMEM16A act: inactive; CHT inh conf: inactive; HEK293 MPD ctr: inactive

What do the screens show for `O=C(Nc1cn(-c2ccccc2)nc1-c1cccs1)c1ccco1`?
HDAC3 inh: -1; CHT PAM: inactive; CHT inh: inactive; ANO1 block: inactive; PHOSPHO1 block: -4; TMEM16A act: inactive

What do the screens show for `Cc1c(C(=O)Nc2ccc(S(=O)(=O)NCC3CCCO3)cc2)cccc1[N+](=O)[O-]` (centres undefined)?
HDAC3 inh: 1; CHT PAM: inactive; CHT inh: -5.2*; ANO1 block: inactive; PHOSPHO1 block: 28; TMEM16A act: inactive; CHT inh conf: 41%*; HEK293 MPD ctr: inactive
